BRCA1 expr up: increases BRCA1 expression. MCF7-BRCA1-FFLuc reporter, luminescence, 48 h; response scale: scaled: vehicle 0%, 10 µM genistein 100%. Potency, µM (titrated, usually from 46.1 µM), inactives show top-dose activation, hits mostly activators. 380,000 tested, 1.1% active; further: potency means the concentration at half of the fitted maximal effect; nearly all actives have a fitted effect of over 80% in size
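Luminescence from a BRCA1-driven firefly luciferase in MCF7 cells was read after 48 h compound exposure at 37 C. Data normalized against DMSO and a 10microM genistein activation control, then curve-fitted across the titration.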
TCR act: activates T cell receptor signaling; primary human leukocytes, anti-CD3, IL-2 HTRF, 48 h; Potency, µM (series often up to 9.22 µM), without a hit: top-dose activation of IL-2 secretion, actives largely listed as activators; 330,000 tested, under 10 active; AID 504894; further: % of control where 0% means no effect
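Activity was scored as IL-2 release from primary human leukocytes given only a TCR signal (a-CD3 beads) plus compound for 48 hr. Detection used a two-antibody HTRF format read at 665nm.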
IL-2 act: IL-2 activation; IL-2 activation reporter assay, cell-based qHTS; stimulated with anti-CD3/CD4/CD28 beads; in transgenic mouse T cells; AID 652025; 360,000 tested, 0.065% active; activation, % (series mostly up to about 46 µM); in the data active means activation above about 50%; inconclusive means mostly about 30% to 49%; further: 0% is about no effect
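EGFP and DsRed fluorescence is measured by plate cytometry in unstimulated transgenic mouse T cells exposed to compound for 60 minutes, then stimulated 18 hours at 37 degrees C with anti-CD3/anti-CD4 beads plus anti-CD28.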
p53 reactivator: re-activators of mutant p53 | H1299 p53-A138V BP100-luciferase reporter, luminescence, 24 h | Potency, µM (highest dose often 92.2 µM), inactives show at the top dose activity change, positive = activation, most hits filed as activators | 320,000 tested, 0.063% active | AID 504706; further: potency means the concentration at half of the fitted maximal effect; % of control where 0% means no effect; nearly all actives have a fitted effect of over 45% in size
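H1299 (p53-null), stable ts p53-A138V + BP100-Luc; 1000 cells/well, Opti-MEM/10% FBS; cpd 4 pt, 1:5; 24 h, 37 deg C, 5% CO2; detection reagent 10 min RT; luminescence.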
Mito fusion act: mitochondrial division inhibition or fusion activation; 320,000 tested, 0.23% active; S. cerevisiae fusion-defective mutant growth rescue, CellTiterGlo 48 h; AID 485298; Potency, µM (series often up to 46.1 µM), for inactives: at the highest dose growth rescue (activation), most hits filed as activators; further: potency means the concentration at half of the fitted maximal effect; % of control where 0% means no effect; nearly all actives have a fitted effect of over 45% in size
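S. cerevisiae fusion-defective temperature-sensitive mutants (e.g. fzo1-1, mgm1-5) grown 48 h at 37C in YPEG (ethanol/glycerol non-fermentable) medium with 23 nl compound per well; growth rescue read as CellTiterGlo luminescence.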
* hit, by the source's call; ? = inconclusive; . = no result given; ! = not active in a repeat; [ ] = dose if it differs, or a comment. An excerpt weighted towards active compounds, which were near 1.3% of everything screened. Unless noted, the call rests on the fitted dose curve; in most records, active means well fitted curve in the direction sought with a large enough effect; inconclusive means small, poorly fitted or top-dose-only effect, or another doubt; inactive means no such curve, though single readings can be large; an effect the other way counts as inactive or inconclusive.

SMILES	BRCA1 expr up	TCR act	IL-2 act	p53 reactivator	Mito fusion act
O=C(/C=C/c1cccc([N+](=O)[O-])c1)N1CCOCC1	16.5%	2.2%[46.1 µM]	-1.2	2.9%	2.5%
CCCOc1cccc(C(=O)Nc2ccc3c(c2)OCCO3)c1	7.94µM*	5.4%	-0.7	23.9%	-0.3%
CN1CCOc2ccc(S(=O)(=O)N3CCN(S(=O)(=O)c4c(F)cccc4F)CC3)cc21	.	.	.	.	1.1%
COCCSc1nnc(NC(=O)C(C)(C)C)s1	5.62µM*	-8.9%	1.0	4.5%	-1.8%
Cn1c(-c2ccc(CN3CCCCC3)o2)nc2ccccc21	3.16µM*	-3.3%	0.3	11.4%	0.1%
COCCCNC(=S)NNC(=O)c1ccc(C(C)(C)C)cc1	-10.7%	2.6%	0.2	-2.5%	-3.1%
Cc1cccc(-c2cc3nc(C)cc(C)n3n2)c1	1.58µM*	3.1%	-0.2	14.0%	9.6%
O=C(OCCN1CCOCC1)c1ccc2c(c1)OCCO2	7.94µM*	1.2%	-2.9	.	-2.9%
Cc1cccc2[nH]c(-c3ccc(NC(=O)c4ccco4)cc3)nc12	1.78µM*	4.9%	-0.8	?	5.3%
CN1/C(=C\C=C(C#N)C#N)C(C)(C)c2ccccc21	-1.2%	-2.7%	142.6*	0.3%	5.0%
Cc1ccc(NC(=O)N2CCc3ccccc3C2)cc1	?	.	1.0	19.5%	-1.9%
O=C(NCc1ccco1)c1ccc(COc2cc(Cl)ccc2Cl)cc1	7.94µM*	1.4%[46.1 µM]	0.6	?	1.6%
Cc1cc(C)c(C)c(S(=O)(=O)N2CCN(c3ncnc4ccccc34)CC2)c1C	-40.1%	-3.4%	-0.9	-5.2%	17.8µM*
CCSC(=O)N1CCN(/[N+]([O-])=N/Oc2ccc([N+](=O)[O-])cc2[N+](=O)[O-])CC1	-22.9%	.	.	.	.
CS(=O)(=O)N1CCN(c2nc(-c3cccs3)nc3ccccc23)CC1	11.4%	.	.	.	.
CCOC(=O)c1ccc(NC(=S)N2CCCC2c2ccc(OC)c(OC)c2)cc1 (stereo not given)	-21.1%	12.1%	-0.4	-0.4%	14.9%
CCC(=O)Nc1nc(C)c(-c2csc(Nc3cccc(O)c3)n2)s1	-40.2%	-9.5%	-0.5	28.2µM*	1.7%
C/C(=N\Nc1ncc(Cl)cc1Cl)c1ccc2c(c1)OCO2	5.62µM*	-1.7%	-1.4	3.4%	0.0%
CC(C)Nc1nnc(SCC(=O)Nc2ccc3c(c2)C(=O)c2ccccc2C3=O)s1	?	0.4%[46.1 µM]	-0.8	?	20.0%
COc1ccc(Cn2c3ccc(OC)cc3c3nc4ccccc4nc32)cc1	-11.2%	-0.1%[46.1 µM]	266.8*	19.4%	4.0%
CCc1sc(-c2cc3ccccc3oc2=O)nc1-c1ccc(C)cc1	-3.0%	.	.	.	.
Cc1ccc(NC(=O)c2ccc(OC(=O)c3ccco3)cc2)cc1	?	1.2%	-0.9	?	-3.2%
O=C(Nc1ccncc1)c1sc2ccccc2c1Cl	37.3%	-1.5%	4.0	11.4%	0.4%
O=C(/C=C/c1cccc2ccccc12)N1CCOCC1	10µM*	-2.1%	0.8	9.3%	-1.4%
COc1cc(/C=C/c2ccnc3ccccc23)ccc1N(C)C	11.2%	.	.	.	.
SMILES	BRCA1 expr up	TCR act	IL-2 act	p53 reactivator	Mito fusion act
O=C(Nc1nccs1)c1ccc2sc([C@H]3C[C@H](O)[C@@H](CO)O3)nc2c1	12.6µM*	.	0.0	.	.
O=C(NC(=S)Nc1ccc2nc[nH]c2c1)c1ccccc1	3.98µM*	-0.6%	-0.6	?	0.7%
O=C(/C=C/c1ccccc1Cl)N1CCOCC1	32.0%	13.2%	-0.4	0.9%	4.4%
O=C(CSc1ncc(S(=O)(=O)c2ccc(Cl)cc2)c(=O)[nH]1)Nc1ccc2c(c1)OCCO2	12.3%	.	.	.	.
Cc1ccc(N/N=C/c2ccncc2)cc1	6.31µM*	4.0%	-0.1	?	-20.6%
Clc1ccc(-c2csc3ncnc(Sc4nnnn4C4CC4)c23)cc1	-78.5%	.	.	.	.
CCCc1ccc(C(=O)/C=C/N(C)C)cc1	12.6µM*	-0.4%	-1.8	9.2%	4.0%
Cc1cc(/C=C2\C(=O)NN(c3ccccc3)C2=O)c(C)n1-c1ccccc1O	10µM*	10.6%	0.9	12.3%	-2.3%
O=C(Nc1ccc(C(F)(F)F)cc1)c1ccc2nc[nH]c2c1	8.3%	-0.2%	-0.6	5.6%	2.2%
O=C(Nc1c(Cl)cccc1Cl)c1cccc2c1C(=O)N(C1CCCCC1)C2	9.7%	.	.	.	.
Cc1cc(=O)oc2cc(OCC(=O)Nc3nnc(CC(C)C)s3)ccc12	1.8%	5.1%	-1.4	2.6%	-1.6%
Cc1c(NC(=O)c2cccs2)cccc1C(=O)O	83.0%	1.5%	3.6	8.9%	0.0%
N=c1oc2cc(O)ccc2cc1C(=O)Nc1ccc(F)cc1	1.58µM*	10.8%	-0.8	20.6%	29.6%
Cc1ccc(C(=O)Cn2cnc3ccccc3c2=O)cc1C	4.47µM*	0.3%	-0.3	.	8.9%
CC[n+]1cccc(Br)c1	-2.3%	.	.	.	.
Clc1ccc(-n2ncc3c(N4CCCCCC4)ncnc32)cc1	-25.0%	-0.1%	-0.4	-6.8%	-2.2%
Cc1ccc(C(=O)Nc2ccc(C(=O)O)cc2)cc1S(=O)(=O)NCc1ccccc1	-3.5%	3.3%	535.2*	2.6%	-4.0%
O=C(Nc1ccc2c(c1)OCO2)c1ccc2sc([C@H]3C[C@H](O)[C@@H](CO)O3)nc2c1	8.91µM*	.	0.0	.	.
Cc1c(C(=O)OCC(=O)N2CCCC(C)C2)oc2ccccc12 (stereo not given)	10µM*	-6.8%	-0.6	8.1%	1.3%
CCN(C(=O)CSc1nc2ccccc2n1Cc1ccc(F)cc1Cl)c1ccccc1	9.4%	.	.	.	.
O=C(Nc1cc(Sc2ccccn2)cc([N+](=O)[O-])c1)c1cccc(F)c1	-61.3%	0.9%[46.1 µM]	-0.8	1.9%	17.8µM*
Nc1nc2ncn(COCCO)c2c(=O)[nH]1	16.0%	.	.	.	.
CCN(CC)C(=O)Cn1c(SCCOc2ccc(Cl)cc2)nc2ccccc21	0.0%	.	.	.	.
Cc1cccc(NC(=O)CN2C(=O)C3(SCC(=O)N3c3ccccc3)c3ccccc32)c1 (stereo not given)	2.3%	.	.	.	.
CCOc1ccccc1N1C(=O)c2ccccc2N/C1=C\N1CCN(C(=O)c2ccco2)CC1	0.0%	.	.	.	.
SMILES	BRCA1 expr up	TCR act	IL-2 act	p53 reactivator	Mito fusion act
Cc1ccc(Nc2nc3nonc3[nH]c2=O)cc1	11.2µM*	-5.0%	-0.9	?	11.0%
CCc1ccccc1NC(=O)N(C)CCc1c(C)nn(C)c1C	0.2%	.	.	.	.
O=C(O)c1cc(NN=C2CCN(Cc3ccccc3)CC2)ccc1Cl	3.16µM*	3.9%	-1.5	18.9%	-2.2%
O=c1c2ccccc2nc2c3ccccc3cnn12	7.94µM*	-3.6%	1.8	6.8%	8.2%
CCS(=O)(=O)c1ccc(O)c(NC(=O)/C=C/c2ccccc2)c1	12.6µM*	-2.8%	0.1	8.3%	1.2%
O=C(COc1ccc(Br)cc1)N1CCc2ccccc21	7.08µM*	-1.6%	-1.0	12.2%	3.8%

Compound activity (PubChem BioAssay)
